The record followed here is PubChem BioAssay (NCATS).

Results filed as inconclusive are left out. Calls of active or inactive are those of the source. Calls come from the whole dose curve; as a rule, active = well fitted cell-killing curve with a large enough effect; inconclusive = small, poorly fitted or top-dose-only effect; inactive = flat fitted curve, though single readings scatter.
% is set by controls: 0 for no effect and ±100 for the full control effect; potency is the fitted concentration of half-maximal effect.

This experiment is described as follows: COV-362 Cancer Cell Toxicity qHTS against the NCATS CANVASS Library (AID 1347352). As to conditions: COV-362 viability, CellTiter-Glo luminescence, 72 h; series mostly up to 38.3 µM; activity change, negative = cytotoxicity: at the top concentration. An excerpt: Natural products and their derivatives continue to be wellsprings of nascent therapeutic potential. However, many laboratories have limited resources for biological evaluation, leaving their previously isolated or synthesized compounds largely or completely untested. To address this issue, the Canvass library of natural products was assembled (https://tripod.nih.gov/canvass), in collaboration with academic and industry researchers, for quantitative high-throughput screening (qHTS) across a diverse set of cell-based and biochemical assays. The pure (>85% purity by liquid chromatography/mass spectrometry [LC/MS]) Canvass library of 346 natural products were submitted by 45 academic laboratories and companies around the world. We collected pure natural products to circumvent deconvolution and structure elucidation due to time and resource limitations. The library was formatted into 1536-well plates and evaluated in 50 qHTS (in an 11-pnt concentration series) bioassays with broad scope of disease-relevant mechanisms. The resulting data set from 50 different assays was then systematically analyzed to identify overall trends and specific natural products with interesting biological activities. Reported herein are the results of each individual qHTS and their corresponding assay protocol. National Center for Advancing Translational Sciences (NCATS), Rockville, MD National Institute of Health (NIH), Bethesda, Maryland
Cancer Cell Toxicity COV-362, OV-KATE, OV-SAHO, UWB1.289, UWB1.289-WTBRCA1, HEK-293, HPAF-II, Panc-1005, SW1088, and U-118MG-screen protocol. 1. In a 1536 well, white solid bottom tissue culture plates (Corning 7494), corresponding cells (COV-362, OV-KATE, OV-SAHO, UWB1.289, UWB1.289-WTBRCA1, HEK-293, HPAF-II, Panc-1005, SW1088, or U-118MG) were dispensed in each well at a final concentration of 1000 cells / well (6uL volume) using the Multidrop Combi (Thermo Fisher Scientific) dispenser. 2. The plates were incubated for 4 hours at 37 degrees C/5% CO2/95% Rh. 3. Compounds were pin transferred (~23nL volume) via Wako Pin-tool (Wako Automation, Richmond VA) equipped with a 1536 pin head. The assay plates were treated with compounds in an 11-pnt concentration series with a final concentration range of […] to 85uM. 4. Bortezomib was used as a single dose control (0.5mM column 4, rows 1 - 32) at a final concentration of 1.9uM and as a 16pnt titration (1mM; 1:2 dilution; 16-points; n = 2; column 3, rows 1 - 32) with final concentration range of 0.1nM - 3.8uM. 5. The assay plates were incubated for 72 hours at 37 degrees C/5% CO2/95% Rh. 6. 3uL CellTiter-Glo detection reagent was then added to the plates (columns 2 - 48, rows 1 - 32) and incubated at room temperature for additional 15min. 7. Luminescence signal was acquired via the ViewLux plate reader (PerkinElmer) using a clear filter, 2 second exposure and 2x binning settings.
A general note: Quantitative high-throughput screening tests each substance at several concentrations.
With `COc1ccc2c3c([nH]c2c1)C(C)=NCC3`, the “activity change, negative = cytotoxicity” value was -19.7% (inactive). On the same count and under the same terms, next, `CCC[C@H]1CC[C@H]2[C@H](C)CCC[C@H]2N1`: -2.55% (inactive). Regarding `CCC(=O)CCCCC[C@@H]1NC(=O)[C@H]2CCCCN2C(=O)[C@H]([C@@H](C)CC)NC(=O)[C@H](Cc2cn(OC)c3ccccc23)NC1=O`, the Potency is 16.7 µM (active). On to `CCN1C[C@]2(C)CC[C@@H](O)[C@]34C1[C@H](C[C@H]23)C12CCC(CC14)[C@](O)(CO)[C@H]2O` (stereo not given in full), for which the “activity change, negative = cytotoxicity” value was 4.23% (inactive). In the case of `CNCCc1c[nH]c2ccccc12`, the “activity change, negative = cytotoxicity” value was 0% (inactive). The same measure, in the same setting: the same measure for `C/C=C1/CN2CC[C@]34C(=Nc5ccccc53)[C@@H]2C[C@@H]1[C@H]4C(=O)OC`: -3.6% [at 76 µM] (inactive); for `CNCCc1ccc(O)cc1`: 0% (inactive); for `CN(C)Cc1c[nH]c2ccccc12`: -1.8% (inactive). Still for that read-out and setting: the same measure for `CCCC[C@@H]1CC[C@H]2CCCC(CCC)N12` (stereo not given in full): 3.23% (inactive); for `COc1ccc(C23Oc4cc(OC)cc(OC)c4[C@](O)([C@H](c4ccccc4)C2C(=O)NCCCCNC(=O)c2ccccc2)[C@@H]3O)cc1` (stereo not given in full): -4.79% (inactive). Same read-out and setting: the same measure for `CO[C@H](c1ccccc1)[C@H]1NC(=O)C(C)NC(=O)C(C[C@@H](C)CO)N(C)C(=O)[C@@H](C(O)c2cn(C(C)(C)C3CO3)c3ccccc23)NC(=O)C(C(C)C=C(C)C)NC(=O)C(CC(C)C)N(C)C(=O)C(C(C)C)NC1=O` (stereo not given in full): -17% [at 22.9 µM] (inactive); for `CC(=O)N[C@H]1CCN2CCC[C@H]12`: -2.14% [at 85.4 µM] (inactive). Consider `C[C@]12CC(O)C3[C@@H](CCC4C[C@@H](O)CC[C@@]43CO)[C@@]1(O)CCC2C1=CC(=O)OC1` (stereo not given in full), for which the “activity change, negative = cytotoxicity” value was -1.79% (inactive). As to `COc1ccc2c(c1)[nH]c1c(C)nccc12`, the Potency was 38.6 µM (active).

For `c1ccc2c3c([nH]c2c1)CNCC3`, the “activity change, negative = cytotoxicity” value was -19.3% (inactive). On the same count and under the same terms, the same measure for `CC=C1CN(C=O)[C@H]2C[C@@H]1[C@@H](C(=O)OC)[C@@]13CCOC21Nc1ccccc13` (stereo not given in full): -4.8% (inactive). Still for that read-out and setting: the same measure for `CC1=CC2CC[C@@H]3[C@@H](C)C[C@H](C)[C@@H](C1)N23` (stereo not given in full): 0% (inactive). On to `C[C@@H]1CC[C@@H](c2ccoc2)N2C[C@@]3(CC[C@@H]12)CS[C@@]1(CC[C@H]2[C@H](C)CC[C@@H](c4ccoc4)N2[C@@H]1O)C3`, for which the Potency is 7.47 µM (active). `CNCCc1ccccc1`: the “activity change, negative = cytotoxicity” value is 0% (inactive). Turning to `CO[C@@H](/C=C/CC/C=C/C(=O)O)[C@@H](O)[C@H](C)[C@@H](O)/C(C)=C/[C@H](C)C(=O)CCCC1CC(=O)NC(=O)C1`, the “activity change, negative = cytotoxicity” value is -11% (inactive). For the compound `O=C(c1ccccc1O)c1[nH]c(Cl)c(Cl)c1-n1c(C(=O)c2ccccc2O)cc(Cl)c1Cl`, the Potency is 2.11 µM (active). Turning to `CC1=CC(=O)C2=C(C)C[C@H](O)[C@@H]3[C@H](OC(=O)[C@@H]3C)[C@@H]12`, the “activity change, negative = cytotoxicity” value is -7.65% (inactive).

`CC[N@@+]1([O-])C[C@]2(C)CC[C@@H](O)[C@@]34C5C[C@H]6CC[C@@]5(C(C[C@H]23)C41)[C@H](O)[C@@]6(O)CO` (stereo not given in full): the “activity change, negative = cytotoxicity” value is -3.57% (inactive). Still for that read-out and setting: next, `CCN1C[C@]2(C)CC[C@H](O)[C@]34C1C(C[C@H]23)[C@@]12CC[C@H](CC14)[C@](O)(COC(=O)c1ccc(OC)c(OC)c1)[C@H]2O` (stereo not given in full): -15.2% (inactive); `CN1C(=O)[C@]23CC4C(C)(C)[C@@]5(C[C@@]41CN2CC[C@@]3(C)O)C(=O)Nc1c5ccc2c1OC=CC(C)(C)O2` (stereo not given in full): -4.28% (inactive); `COC(=O)C1=C2Nc3ccccc3[C@@]23CCN2CC(C(C)=O)C1C[C@H]23` (stereo not given in full): 4.27% (inactive). Same read-out and setting: the same measure for `CO[C@@H](/C=C/CC/C=C/C(=O)O)[C@@H](O)[C@H](C)/C=C(\C)[C@@H](O)[C@H](C)C(=O)CCCC1CC(=O)NC(=O)C1`: 1.63% (inactive).

Regarding `CCCCC[C@@H]1OC(=O)[C@@H](C)N(C)C(=O)[C@H](CCCCC)OC(=O)C(C)N(C)C(=O)[C@H](CCCCC)OC(=O)[C@@H](C)N(C)C(=O)[C@H](CCCCC)OC(=O)C(C)N(C)C1=O` (stereo not given in full), the Potency was 9.41 µM (active). Turning to `NCCc1ccccc1`, the “activity change, negative = cytotoxicity” value is -0.569% (inactive). Same read-out and setting: the same measure for `CC[C@@H]1CN2CC[C@@]3(O)C(=Nc4cccc(OC)c43)[C@@H]2C[C@@H]1/C(=C\OC)C(=O)OC`: -20.3% (inactive).
